# Measurements reported in paper PMC7862700, “An all-to-all approach to the identification of sequence-specific readers for epigenetic DNA modifications on cytosine”.
# How the values were obtained:
# Assay in all cases: DAPPL (digital affinity profiling via proximity ligation, sequencing); 10 mM Tris-HCl pH 7.5, 50 mM NaCl, 1 mM DTT, 4% glycerol, room temperature, 30 min; GST-TFs on glutathione beads, 16-mer random dsDNA library, 0.1% formaldehyde crosslink after washing; high values mean tight binding
# FLI1 = molecular target: T1, FLI1 (Homo sapiens, UniProt Q01543 1-452); conditions: protein: recombinant; tags: N-terminal GST; dsDNA, one strand shown
# T1 sequence: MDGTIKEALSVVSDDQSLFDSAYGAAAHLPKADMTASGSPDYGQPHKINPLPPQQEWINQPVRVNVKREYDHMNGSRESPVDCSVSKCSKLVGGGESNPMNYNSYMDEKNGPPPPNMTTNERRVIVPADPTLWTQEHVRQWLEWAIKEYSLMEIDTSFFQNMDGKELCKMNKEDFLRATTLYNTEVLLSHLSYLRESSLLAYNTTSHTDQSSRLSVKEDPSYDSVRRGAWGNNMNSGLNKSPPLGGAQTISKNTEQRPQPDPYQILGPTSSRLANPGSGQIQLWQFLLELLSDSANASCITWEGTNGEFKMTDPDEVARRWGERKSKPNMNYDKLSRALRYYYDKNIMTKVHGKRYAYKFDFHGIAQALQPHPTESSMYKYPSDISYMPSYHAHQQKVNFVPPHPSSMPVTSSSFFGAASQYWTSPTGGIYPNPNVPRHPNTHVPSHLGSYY
# Summary of the method: (§1)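 Sequencing on an Illumina NextSeq500 followed washing, crosslinking with 0.1% formaldehyde, proximity ligation (BsaI/T4 ligase, 1 h, 37 °C) and PCR amplification of pools that had been incubated for 30 min at room temperature with 200 nmole of a random double-stranded 16-mer DNA library in Tris/NaCl/DTT/glycerol buffer. Each pool held DNA-barcoded human transcription factors, expressed in yeast as GST fusions and captured on glutathione beads, plus a tag-only sample. Binding signal is a hexamer's read frequency for a factor divided by its frequency in the tag-only sample.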
# ELK1 = molecular target: T2, ELK1 (Homo sapiens, UniProt P19419 1-428); conditions: protein: recombinant; tags: N-terminal GST; dsDNA, one strand shown
# T2 sequence: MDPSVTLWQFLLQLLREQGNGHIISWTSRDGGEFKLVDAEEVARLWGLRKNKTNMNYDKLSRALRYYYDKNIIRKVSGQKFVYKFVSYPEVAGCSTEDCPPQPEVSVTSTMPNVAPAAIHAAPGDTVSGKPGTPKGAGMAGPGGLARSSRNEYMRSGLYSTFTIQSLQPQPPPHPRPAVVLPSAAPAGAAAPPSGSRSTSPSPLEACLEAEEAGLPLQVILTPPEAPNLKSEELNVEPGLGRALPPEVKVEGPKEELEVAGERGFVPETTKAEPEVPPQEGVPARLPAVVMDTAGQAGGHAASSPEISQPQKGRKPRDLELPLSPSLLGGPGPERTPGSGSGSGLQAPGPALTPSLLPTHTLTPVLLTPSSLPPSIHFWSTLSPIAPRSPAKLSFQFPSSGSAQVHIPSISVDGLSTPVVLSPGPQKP
# Summary of the method: as §1
# GABPA = molecular target: T3, GABPA (Homo sapiens, UniProt Q06546 1-454); conditions: protein: recombinant; tags: N-terminal GST; dsDNA, one strand shown
# T3 sequence: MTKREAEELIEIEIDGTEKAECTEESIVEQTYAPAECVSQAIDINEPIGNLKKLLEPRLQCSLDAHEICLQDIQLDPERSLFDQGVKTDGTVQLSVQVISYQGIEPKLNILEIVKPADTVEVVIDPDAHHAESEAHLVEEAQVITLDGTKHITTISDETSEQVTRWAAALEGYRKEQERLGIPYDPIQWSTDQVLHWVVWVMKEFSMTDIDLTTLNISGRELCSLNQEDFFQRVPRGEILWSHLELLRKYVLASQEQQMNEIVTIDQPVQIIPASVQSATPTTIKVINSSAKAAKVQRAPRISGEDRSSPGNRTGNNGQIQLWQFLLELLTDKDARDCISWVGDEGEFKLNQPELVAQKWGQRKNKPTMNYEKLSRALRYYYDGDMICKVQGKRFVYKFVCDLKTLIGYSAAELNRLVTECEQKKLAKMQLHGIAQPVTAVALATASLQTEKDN
# Summary of the method: as §1
# ERG = molecular target: T4, ERG (Homo sapiens, UniProt P11308 1-479); conditions: protein: recombinant; tags: N-terminal GST; dsDNA, one strand shown
# T4 sequence: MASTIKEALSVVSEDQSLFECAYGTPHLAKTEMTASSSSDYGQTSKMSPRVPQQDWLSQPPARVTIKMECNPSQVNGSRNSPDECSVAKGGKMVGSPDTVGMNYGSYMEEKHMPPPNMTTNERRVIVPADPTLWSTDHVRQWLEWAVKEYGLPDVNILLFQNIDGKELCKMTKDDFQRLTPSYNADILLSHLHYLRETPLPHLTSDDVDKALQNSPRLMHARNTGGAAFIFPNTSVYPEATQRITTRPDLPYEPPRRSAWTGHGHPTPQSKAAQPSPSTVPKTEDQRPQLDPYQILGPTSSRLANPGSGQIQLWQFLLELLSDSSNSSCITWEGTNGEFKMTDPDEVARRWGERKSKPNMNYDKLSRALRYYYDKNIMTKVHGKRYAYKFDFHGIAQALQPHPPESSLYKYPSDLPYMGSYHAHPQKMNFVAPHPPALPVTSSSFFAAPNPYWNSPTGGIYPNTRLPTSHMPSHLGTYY
# Summary of the method: as §1
# ELF1 = ELF1 (Homo sapiens, UniProt P32519 1-619); conditions: protein: recombinant; tags: N-terminal GST; dsDNA, one strand shown
# Sequence of ELF1 (P32519 whole entry): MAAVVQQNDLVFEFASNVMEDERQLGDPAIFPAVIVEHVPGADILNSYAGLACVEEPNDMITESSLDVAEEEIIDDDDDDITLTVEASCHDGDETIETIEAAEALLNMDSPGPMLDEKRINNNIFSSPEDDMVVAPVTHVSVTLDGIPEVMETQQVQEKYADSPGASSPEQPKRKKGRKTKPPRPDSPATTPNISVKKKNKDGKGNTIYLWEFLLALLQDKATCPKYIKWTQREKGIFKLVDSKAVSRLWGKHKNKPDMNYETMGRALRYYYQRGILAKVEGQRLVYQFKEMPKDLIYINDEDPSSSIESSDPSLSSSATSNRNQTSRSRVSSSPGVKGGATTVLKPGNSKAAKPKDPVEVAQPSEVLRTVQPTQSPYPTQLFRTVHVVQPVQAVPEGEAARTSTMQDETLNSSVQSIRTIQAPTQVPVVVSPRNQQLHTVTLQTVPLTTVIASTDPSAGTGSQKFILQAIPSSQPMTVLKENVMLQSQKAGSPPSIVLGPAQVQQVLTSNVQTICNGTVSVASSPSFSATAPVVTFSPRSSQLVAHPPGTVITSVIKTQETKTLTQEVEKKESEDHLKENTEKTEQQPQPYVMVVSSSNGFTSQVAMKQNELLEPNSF
# Summary of the method: as §1
# EHF = molecular target: T5, EHF (Homo sapiens, UniProt Q9NZC4 1-300); conditions: protein: recombinant; tags: N-terminal GST; dsDNA, one strand shown
# T5 sequence: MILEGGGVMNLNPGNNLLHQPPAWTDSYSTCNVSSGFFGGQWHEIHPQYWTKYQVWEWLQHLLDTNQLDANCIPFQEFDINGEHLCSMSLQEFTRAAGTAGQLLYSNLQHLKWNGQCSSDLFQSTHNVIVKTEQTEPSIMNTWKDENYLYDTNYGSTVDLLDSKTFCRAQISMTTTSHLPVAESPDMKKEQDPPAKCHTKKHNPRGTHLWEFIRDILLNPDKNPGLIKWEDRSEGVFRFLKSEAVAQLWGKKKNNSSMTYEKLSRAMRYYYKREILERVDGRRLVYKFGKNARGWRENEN
# Summary of the method: as §1
# SPI1 = SPI1 (Homo sapiens, UniProt P17947 1-270); conditions: protein: recombinant; tags: N-terminal GST; dsDNA, one strand shown
# Summary of the method: as §1
# SPIB = SPIB (Homo sapiens, UniProt Q01892 1-262); conditions: protein: recombinant; tags: N-terminal GST; dsDNA, one strand shown
# Sequence of SPIB (Q01892 whole entry): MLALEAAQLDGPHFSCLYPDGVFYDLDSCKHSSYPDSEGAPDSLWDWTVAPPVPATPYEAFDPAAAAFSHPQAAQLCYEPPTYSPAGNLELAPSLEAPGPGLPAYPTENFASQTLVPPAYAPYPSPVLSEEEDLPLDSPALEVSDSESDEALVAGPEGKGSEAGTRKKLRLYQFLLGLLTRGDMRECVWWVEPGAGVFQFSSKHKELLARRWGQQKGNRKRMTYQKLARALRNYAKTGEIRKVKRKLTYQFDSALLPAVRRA
# Summary of the method: as §1
# ELK3 = molecular target: T6, ELK3 (Homo sapiens, UniProt P41970 1-407); conditions: protein: recombinant; tags: N-terminal GST; dsDNA, one strand shown
# T6 sequence: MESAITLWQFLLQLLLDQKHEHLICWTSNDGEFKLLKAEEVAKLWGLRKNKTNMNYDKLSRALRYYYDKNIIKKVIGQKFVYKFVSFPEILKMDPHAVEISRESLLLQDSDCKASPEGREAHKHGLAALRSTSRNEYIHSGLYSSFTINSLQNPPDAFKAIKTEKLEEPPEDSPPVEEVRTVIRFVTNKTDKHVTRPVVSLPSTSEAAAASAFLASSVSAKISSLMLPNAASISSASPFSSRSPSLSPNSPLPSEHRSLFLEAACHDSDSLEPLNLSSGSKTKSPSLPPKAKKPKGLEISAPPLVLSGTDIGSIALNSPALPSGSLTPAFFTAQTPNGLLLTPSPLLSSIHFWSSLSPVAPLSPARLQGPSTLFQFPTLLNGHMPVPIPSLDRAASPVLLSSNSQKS
# Summary of the method: as §1
# FEV = molecular target: T7, FEV (Homo sapiens, UniProt Q99581 1-238); conditions: protein: recombinant; tags: N-terminal GST; dsDNA, one strand shown
# T7 sequence: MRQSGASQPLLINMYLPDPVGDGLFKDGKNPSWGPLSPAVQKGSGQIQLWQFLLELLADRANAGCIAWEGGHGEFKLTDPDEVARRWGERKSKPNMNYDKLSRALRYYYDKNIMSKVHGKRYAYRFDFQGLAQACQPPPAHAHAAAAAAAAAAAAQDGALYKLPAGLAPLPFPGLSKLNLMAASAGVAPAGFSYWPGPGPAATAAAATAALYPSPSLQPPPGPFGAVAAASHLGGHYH
# Summary of the method: as §1
# ETV5 = ETV5 (Homo sapiens, UniProt P41161 1-510); conditions: protein: recombinant; tags: N-terminal GST; dsDNA, one strand shown
# Sequence of ETV5 (P41161 whole entry): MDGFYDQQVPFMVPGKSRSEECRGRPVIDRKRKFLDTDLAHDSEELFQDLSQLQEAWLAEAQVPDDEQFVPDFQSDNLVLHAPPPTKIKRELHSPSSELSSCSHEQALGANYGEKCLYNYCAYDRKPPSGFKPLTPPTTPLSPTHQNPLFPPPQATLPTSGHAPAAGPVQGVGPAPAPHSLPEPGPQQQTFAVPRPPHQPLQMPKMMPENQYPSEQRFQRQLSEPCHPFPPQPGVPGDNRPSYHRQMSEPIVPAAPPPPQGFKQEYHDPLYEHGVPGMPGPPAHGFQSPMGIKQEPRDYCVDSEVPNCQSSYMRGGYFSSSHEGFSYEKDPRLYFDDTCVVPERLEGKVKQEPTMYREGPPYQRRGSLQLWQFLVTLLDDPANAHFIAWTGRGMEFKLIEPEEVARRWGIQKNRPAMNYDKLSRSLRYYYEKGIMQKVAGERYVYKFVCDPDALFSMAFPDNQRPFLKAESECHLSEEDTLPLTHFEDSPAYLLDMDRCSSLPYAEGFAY
# Summary of the method: as §1
# HSF1 = HSF1 (Homo sapiens, UniProt Q00613 1-529); conditions: protein: recombinant; tags: N-terminal GST; chain copies: 3; dsDNA, one strand shown
# Sequence of HSF1 (Q00613 whole entry): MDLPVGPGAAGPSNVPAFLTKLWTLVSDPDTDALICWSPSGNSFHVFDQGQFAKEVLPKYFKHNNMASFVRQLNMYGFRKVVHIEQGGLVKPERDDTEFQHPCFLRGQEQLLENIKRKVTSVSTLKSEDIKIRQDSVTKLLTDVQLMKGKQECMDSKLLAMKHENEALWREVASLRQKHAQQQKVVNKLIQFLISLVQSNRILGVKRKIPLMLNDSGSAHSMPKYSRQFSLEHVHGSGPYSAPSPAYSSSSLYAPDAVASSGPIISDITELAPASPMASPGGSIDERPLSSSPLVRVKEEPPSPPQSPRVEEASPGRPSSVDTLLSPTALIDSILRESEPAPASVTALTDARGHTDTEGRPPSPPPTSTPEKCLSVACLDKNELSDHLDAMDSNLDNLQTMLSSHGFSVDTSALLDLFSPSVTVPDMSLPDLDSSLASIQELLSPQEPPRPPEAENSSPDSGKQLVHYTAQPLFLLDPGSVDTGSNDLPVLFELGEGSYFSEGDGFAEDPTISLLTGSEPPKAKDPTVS
# Summary of the method: as §1
# SPIC = molecular target: T8, SPIC (Homo sapiens, UniProt Q8N5J4 1-248); conditions: protein: recombinant; tags: N-terminal GST; dsDNA, one strand shown
# T8 sequence: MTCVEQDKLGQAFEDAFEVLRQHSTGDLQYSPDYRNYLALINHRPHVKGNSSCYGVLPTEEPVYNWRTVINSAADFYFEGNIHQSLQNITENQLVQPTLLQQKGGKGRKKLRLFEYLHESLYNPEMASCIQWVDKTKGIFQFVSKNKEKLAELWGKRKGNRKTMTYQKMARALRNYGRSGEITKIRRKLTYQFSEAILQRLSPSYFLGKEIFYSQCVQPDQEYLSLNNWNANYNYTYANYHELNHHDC
# Summary of the method: as §1
# ELF4 = ELF4 (Homo sapiens, UniProt Q99607 1-663); conditions: protein: recombinant; tags: N-terminal GST; dsDNA, one strand shown
# Sequence of ELF4 (Q99607 whole entry): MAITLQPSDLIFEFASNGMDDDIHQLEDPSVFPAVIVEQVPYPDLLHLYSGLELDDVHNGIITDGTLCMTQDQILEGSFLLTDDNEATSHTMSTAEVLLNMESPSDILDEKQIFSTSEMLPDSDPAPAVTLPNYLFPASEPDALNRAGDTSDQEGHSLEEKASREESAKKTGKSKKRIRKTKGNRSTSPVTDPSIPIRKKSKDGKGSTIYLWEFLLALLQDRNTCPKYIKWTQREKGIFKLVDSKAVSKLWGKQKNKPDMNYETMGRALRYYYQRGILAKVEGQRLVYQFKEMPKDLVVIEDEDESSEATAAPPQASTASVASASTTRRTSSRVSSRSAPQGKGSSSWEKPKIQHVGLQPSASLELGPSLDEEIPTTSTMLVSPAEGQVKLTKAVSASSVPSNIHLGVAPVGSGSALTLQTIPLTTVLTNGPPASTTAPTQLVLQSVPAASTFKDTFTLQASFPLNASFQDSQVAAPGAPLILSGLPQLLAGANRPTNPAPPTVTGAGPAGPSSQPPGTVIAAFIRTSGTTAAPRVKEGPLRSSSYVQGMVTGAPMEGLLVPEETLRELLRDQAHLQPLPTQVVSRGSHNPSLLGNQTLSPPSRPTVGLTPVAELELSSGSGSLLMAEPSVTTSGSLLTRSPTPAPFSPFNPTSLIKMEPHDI
# Summary of the method: as §1
# ELK4 = molecular target: T9, ELK4 (Homo sapiens, UniProt P28324-2 1-405); conditions: protein: recombinant; tags: N-terminal GST; dsDNA, one strand shown
# T9 sequence: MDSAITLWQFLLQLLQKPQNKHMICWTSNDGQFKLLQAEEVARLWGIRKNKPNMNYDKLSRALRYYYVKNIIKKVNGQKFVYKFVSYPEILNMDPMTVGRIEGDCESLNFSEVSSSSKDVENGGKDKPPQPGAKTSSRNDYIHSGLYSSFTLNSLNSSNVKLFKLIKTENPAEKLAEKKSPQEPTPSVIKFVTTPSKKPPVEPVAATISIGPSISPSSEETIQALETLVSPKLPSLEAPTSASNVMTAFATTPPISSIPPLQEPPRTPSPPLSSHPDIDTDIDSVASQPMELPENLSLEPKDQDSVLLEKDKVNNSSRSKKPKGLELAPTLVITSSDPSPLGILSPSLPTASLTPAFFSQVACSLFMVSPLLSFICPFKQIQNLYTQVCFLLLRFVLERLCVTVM
# Summary of the method: as §1
# ETV2 = molecular target: T10, ETV2 (Homo sapiens, UniProt O00321 1-342); conditions: protein: recombinant; tags: N-terminal GST; dsDNA, one strand shown
# T10 sequence: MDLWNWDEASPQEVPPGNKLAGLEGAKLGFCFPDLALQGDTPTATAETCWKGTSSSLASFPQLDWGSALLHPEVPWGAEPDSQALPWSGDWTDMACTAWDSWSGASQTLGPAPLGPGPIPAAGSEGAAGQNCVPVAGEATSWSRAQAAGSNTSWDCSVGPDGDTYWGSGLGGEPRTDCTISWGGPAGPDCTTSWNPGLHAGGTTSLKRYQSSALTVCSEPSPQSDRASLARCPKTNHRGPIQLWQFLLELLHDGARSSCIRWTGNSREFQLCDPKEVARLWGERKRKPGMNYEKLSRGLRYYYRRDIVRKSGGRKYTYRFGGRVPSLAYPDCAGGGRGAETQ
# Summary of the method: as §1
# ELF3 = molecular target: T11, ELF3 (Homo sapiens, UniProt P78545 1-371); conditions: protein: recombinant; tags: N-terminal GST; dsDNA, one strand shown
# T11 sequence: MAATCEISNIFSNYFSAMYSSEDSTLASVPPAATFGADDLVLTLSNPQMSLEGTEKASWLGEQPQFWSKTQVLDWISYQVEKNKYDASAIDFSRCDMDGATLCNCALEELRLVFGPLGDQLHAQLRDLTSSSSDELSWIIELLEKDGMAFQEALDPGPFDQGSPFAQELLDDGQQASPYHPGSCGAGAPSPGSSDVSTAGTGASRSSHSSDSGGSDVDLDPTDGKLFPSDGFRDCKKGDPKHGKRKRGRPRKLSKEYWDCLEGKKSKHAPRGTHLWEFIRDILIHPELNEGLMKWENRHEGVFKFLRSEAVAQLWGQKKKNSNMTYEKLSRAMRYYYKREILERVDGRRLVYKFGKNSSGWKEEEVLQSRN
# Summary of the method: as §1
# CRX = CRX (Homo sapiens, UniProt O43186 1-299); conditions: protein: recombinant; tags: N-terminal GST; dsDNA, one strand shown
# Sequence of CRX (O43186 whole entry): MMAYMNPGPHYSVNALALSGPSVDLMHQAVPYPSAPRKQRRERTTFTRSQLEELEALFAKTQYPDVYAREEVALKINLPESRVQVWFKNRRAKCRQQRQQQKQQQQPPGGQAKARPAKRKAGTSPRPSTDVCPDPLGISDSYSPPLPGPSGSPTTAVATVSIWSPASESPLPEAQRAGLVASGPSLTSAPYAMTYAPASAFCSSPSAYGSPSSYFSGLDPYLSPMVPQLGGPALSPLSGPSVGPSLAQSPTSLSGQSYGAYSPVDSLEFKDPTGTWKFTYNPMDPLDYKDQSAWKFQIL
# Summary of the method: as §1
# ETV1 = ETV1 (Homo sapiens, UniProt P50549 1-477); conditions: protein: recombinant; tags: N-terminal GST; dsDNA, one strand shown
# Sequence of ETV1 (P50549 whole entry): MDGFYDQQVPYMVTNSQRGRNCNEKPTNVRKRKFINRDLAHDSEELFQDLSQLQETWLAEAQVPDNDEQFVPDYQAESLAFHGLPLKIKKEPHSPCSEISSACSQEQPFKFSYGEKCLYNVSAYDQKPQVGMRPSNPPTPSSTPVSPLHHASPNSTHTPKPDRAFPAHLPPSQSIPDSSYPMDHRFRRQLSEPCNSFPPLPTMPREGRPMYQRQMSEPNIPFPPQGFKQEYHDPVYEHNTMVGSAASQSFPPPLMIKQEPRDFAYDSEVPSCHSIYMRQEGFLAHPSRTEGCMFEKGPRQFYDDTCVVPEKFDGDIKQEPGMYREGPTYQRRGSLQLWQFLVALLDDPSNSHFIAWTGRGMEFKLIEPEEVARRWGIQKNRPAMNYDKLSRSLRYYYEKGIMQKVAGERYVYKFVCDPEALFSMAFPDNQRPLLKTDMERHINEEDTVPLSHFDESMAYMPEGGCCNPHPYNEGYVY
# Summary of the method: as §1
sequence,measurement,setting,value
TTATGC,binding signal,FLI1,"1.34 fold enrichment (6-mer frequency, TF over GST control)"
same,binding signal,ELK1,"1.34 fold enrichment (6-mer frequency, TF over GST control)"
same,binding signal,GABPA,"1.22 fold enrichment (6-mer frequency, TF over GST control)"
same,binding signal,ERG,"1.31 fold enrichment (6-mer frequency, TF over GST control)"
same,binding signal,ELF1,"1.15 fold enrichment (6-mer frequency, TF over GST control)"
same,binding signal,EHF,"1.43 fold enrichment (6-mer frequency, TF over GST control)"
same,binding signal,SPI1,"1.34 fold enrichment (6-mer frequency, TF over GST control)"
same,binding signal,SPIB,"1.26 fold enrichment (6-mer frequency, TF over GST control)"
same,binding signal,ELK3,"1.16 fold enrichment (6-mer frequency, TF over GST control)"
same,binding signal,FEV,"1.24 fold enrichment (6-mer frequency, TF over GST control)"
same,binding signal,ETV5,"1.3 fold enrichment (6-mer frequency, TF over GST control)"
same,binding signal,HSF1,"1.58 fold enrichment (6-mer frequency, TF over GST control)"
same,binding signal,SPIC,"1.55 fold enrichment (6-mer frequency, TF over GST control)"
same,binding signal,ELF4,"1.31 fold enrichment (6-mer frequency, TF over GST control)"
same,binding signal,ELK4,"1.33 fold enrichment (6-mer frequency, TF over GST control)"
same,binding signal,ETV2,"1.22 fold enrichment (6-mer frequency, TF over GST control)"
same,binding signal,ELF3,"1.48 fold enrichment (6-mer frequency, TF over GST control)"
same,binding signal,CRX,"2.28 fold enrichment (6-mer frequency, TF over GST control)"
same,binding signal,ETV1,"1.32 fold enrichment (6-mer frequency, TF over GST control)"
